KB-3-1 cytotox: kills parental KB-3-1 adenocarcinoma cells. KB-3-1 viability, CellTiter-Glo ATP luminescence, 72 h. Potency, µM (highest dose often 46.1 µM), hits mostly cytotoxic. 1.4% of 400,000 active; also: nearly all actives have a fitted effect of over 60% in size
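Multi-concentration cytotoxicity screen in KB-3-1 cells grown in DMEM lacking phenol red with 10% FBS. After 72 h at 37 °C with compound, ATP-dependent luminescence was recorded.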
TDP1 cell noCPT: qHTS for Inhibitors of human tyrosyl-DNA phosphodiesterase 1 (TDP1): qHTS in cells in absence of CPT; DT40 Tdp1-/- hTDP1 cells, no CPT, ATP luminescence, 48 h; Potency, µM (titrated, usually from 46.2 µM), actives largely listed as inhibitors; 15% of 420,000 active; AID 686978, 2013; also: nearly all actives have a fitted effect of over 55% in size
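Growth of hTDP1-complemented DT40 Tdp1-knockout cells is measured by ATP luminescence after at least 48 hr compound exposure at 37 °C, with DMSO substituting for the 20 nM CPT used in the parallel screen.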
HT1080 IDH1KD tx: HT-1080 IDH1 knockdown cell toxicity (counter line); HT-1080 IDH1 knockdown viability, ATP luminescence, 48 h; Potency, µM (doses to about 46.1 µM), hits mostly cytotoxic; AID 686971; 2% of 360,000 active
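Cytotoxicity counter-line: IDH1KD HT-1080, 48 h, CellTiter-Glo. Curves classed by r2, magnitude and activity.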
TDP1 cell CPT: growth inhibition of DT40 Tdp1-/-;hTDP1 cells with camptothecin (screen for TDP1 inhibitors). Potency, µM (top dose mostly 46.2 µM), usual class: inhibitors. AID 686979. chicken DT40 Tdp1-/-;hTDP1 cells + 20 nM CPT, ATP luminescence, 48 h. 12% of 420,000 active; also: nearly all actives have a fitted effect of over 55% in size
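Cell growth measured by CellTiter-Glo luminescence after a minimum 48 h, 37 C compound exposure with 20 nM CPT in Tdp1-knockout DT40 cells stably expressing hTDP1, seeded 400/well; qHTS titration format.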
HT1080-NT tox: kills 2HG-producing HT-1080-NT fibrosarcoma cells; 1.6% of 360,000 active; HT-1080-NT fibrosarcoma viability, CellTiter-Glo ATP luminescence, 48 h; AID 686970; Potency, µM (top dose mostly 46.1 µM), actives largely listed as cytotoxic;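 also: NT is the 2HG producing partner of a matched IDH1 knockdown line; nearly all actives have a fitted effect of over 55% in size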
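Toxicity toward the 2HG-producing NT line was scored as %Activity, normalised to DMSO and no-cell wells, from CellTiter-Glo luminescence after 48 hours' treatment.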
KB-V1 cytotox: KB-V1 MDR subline cytotoxicity | KB-V1 MDR cells viability, CellTiter-Glo, 72 h | Potency, µM (top dose mostly 46.1 µM), most hits filed as cytotoxic | AID 1347076 | 3.4% of 400,000 active; also: nearly all actives have a fitted effect of over 60% in size
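Drug-selected KB-V1 cells, grown in DMEM lacking phenol red with 10% FBS, receive compound titrations; after three days at 37 degrees C, surviving cell ATP is quantified by CellTiter-Glo luminescence and responses normalized and curve-fitted.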
Hits are given with their value; 0 = inactive; ? = inconclusive; - = no result shown. Shown are actives, neighbours in structure and some others; about 19% of the full set was active somewhere. Calls follow the shape of the dose curve; as a rule, active = well fitted curve in the direction sought with a large enough effect; inconclusive = small, poorly fitted or top-dose-only effect, or another doubt; inactive = no such curve, though single readings can be large; an effect the other way counts as inactive or inconclusive.

SMILES	KB-3-1 cytotox	TDP1 cell noCPT	HT1080 IDH1KD tx	TDP1 cell CPT	HT1080-NT tox	KB-V1 cytotox
C=CCOc1ccc(C=Nc2ccc(Cl)cc2)c(O)c1	0	0	0	0	0	0
CSCCC(C(=O)Nc1c(C)cccc1C)N(C)CCc1ccccc1 (configuration not stated)	0	16.4µM	0	18.4µM	0	0
Cc1ccc(NC(=O)CS(=O)CC(=O)NC(C)CCc2ccco2)cc1Cl (configuration not stated)	0	?	0	0	0	0
Cc1ccc(NC(=O)N2CCC3(CC2)Oc2ccccc2C(=O)N3Cc2ccc(F)cc2)cc1	0	?	-	?	-	0
Cn1c(NC2=NC3(CCCC3)C3=C(CCCC3=O)N2)nc2ccccc21	0	-	-	-	-	0
CO[C@H]1C[C@H](O[C@@H]2/C(C)=C/C[C@@H]3C[C@@H](C[C@]4(CC[C@H](C)[C@@H](C5CCCCC5)O4)O3)OC(=O)[C@@H]3C=C(C)/C(=N/O)[C@H]4OC/C(=C\C=C\[C@@H]2C)[C@]43O)O[C@@H](C)[C@@H]1O	-	0	-	0	-	-
COc1cc(OC)cc(C(=O)NCC(=O)NCC(c2ccco2)N2CCCCC2)c1 (configuration not stated)	0	0	0	0	0	?
CC(=O)c1cccc2c1OC(C)C(=O)N2Cc1ccc(Cl)cc1 (configuration not stated)	0	0	0	0	0	0
COc1ccc(C(=O)Nc2ccc3ccccc3c2)cc1OC	0	0	0	0	0	0
Cc1ccc(Cn2cc(CCC(=O)NC3CCC(C)CC3)c3ccccc32)cc1 (configuration not stated)	-	13µM	-	?	-	-
CCOc1ccc(N2CC(NS(=O)(=O)c3cccnc3)CC2=O)cc1 (configuration not stated)	0	0	0	0	0	0
CN1CCc2c(n(CC(O)CNCc3ccccc3)c3ccccc23)C1=O (configuration not stated)	0	8.2µM	?	8.2µM	?	0
CC(c1ccco1)N(C(=O)c1cc(Cl)cc(Cl)c1)c1ccccn1 (configuration not stated)	0	8.2µM	0	9.2µM	0	?
CCCCNC(=O)c1nc(-c2ccncc2)oc1-c1ccc(OC(F)(F)F)cc1	0	0	0	0	0	0
COC(=O)c1sccc1NC(=O)c1c(Cl)cnn1C	0	0	0	0	0	0
COc1ccccc1C(=O)Nc1nc2cc3c(cc2s1)OCCO3	?	5.8µM	?	5.8µM	?	0
Cc1nn2c(N3CCOCC3)cc(C(C)(C)C)nc2c1-c1ccccc1	0	?	0	?	0	0
O=C(CS)Nc1ccc2ccccc2c1	0	4.11µM	20.6µM	2.91µM	20.6µM	0
CCC(=O)Nc1ccc(CC)cc1-c1nc2ccccc2n(Cc2ccccc2)c1=O	0	?	-	?	-	0
O=C(c1cc(COc2ccc3ncccc3c2)on1)N1CCCC1	?	6.5µM	15µM	7.3µM	21µM	?
COc1ccc(Br)cc1C(=O)NC(=S)Nc1ccc(CN2CCOCC2)cc1	0	13µM	?	18.4µM	?	0
CCOC(=O)c1cn(Cc2c(C)c(C)c(C)c(C)c2C)nn1	0	23µM	0	16µM	0	?
COc1ccc(CCNC(=O)c2c(C)oc3ncn(CC(C)C)c(=O)c23)c(OC)c1	0	16µM	-	16µM	-	0
Cc1ccc(NC(NC(=O)c2cccnc2)C(Cl)(Cl)Cl)cc1 (configuration not stated)	0	?	0	?	0	0
O=C(Nc1cccc(O)c1)c1ccc([N+](=O)[O-])cc1Cl	?	?	0	15µM	0	0
SMILES	KB-3-1 cytotox	TDP1 cell noCPT	HT1080 IDH1KD tx	TDP1 cell CPT	HT1080-NT tox	KB-V1 cytotox
Cc1c(Br)c([N+](=O)[O-])nn1CC(=O)N1CCc2ccccc21	0	0	0	0	0	0
COc1cccc(C2CC3(CC(C)(C)NC(=S)N3)Oc3cc(O)ccc32)c1 (configuration not stated)	?	9.2µM	0	11.6µM	0	0
CC1(C(=O)NCc2cccs2)Cc2c(-c3cccc(C(F)(F)F)c3)ccnc2O1 (configuration not stated)	?	2.91µM	4.61µM	3.26µM	5.8µM	20.6µM
O=C(CSc1nnc(-c2ccccc2)c(-c2ccccc2)n1)NCc1ccco1	?	23µM	?	?	0	16µM
Cc1ccc(-n2ccnc(NCc3ccccc3)c2=O)cc1C	?	?	-	?	-	0
O=C(c1ccccc1)N1CCN(c2cc(Cl)nc3cc(-c4cccc(Cl)c4)nn23)CC1	0	4.6µM	0	16µM	0	0
Cc1cc(C)n(CCC(=O)N/N=C/c2ccc(Cl)c([N+](=O)[O-])c2)n1	0	0	0	0	0	?
CN(C)CCCOc1ccc2c(c1)Sc1ccccc1CC2=O	0	?	0	?	0	10.3µM
COc1ccccc1N(C)S(=O)(=O)c1ccc(C(=O)Nc2ncc(C)s2)cc1	-	?	0	?	0	-
O=C(/C=C/c1ccccc1)/C=C/c1ccccc1	?	-	?	5.2µM	0	?
c1ccc2nc(-c3nc4ccccc4[nH]3)ccc2c1	?	5.2µM	13µM	?	26µM	?
O=C(Oc1ccc(N(Cc2cccs2)C2=NS(=O)(=O)c3ccccc32)cc1)c1ccc(Cl)cc1	0	18.4µM	0	?	0	0
